Source: PubChem (several laboratories)
An excerpt weighted towards active compounds, which were near 2% of everything screened.
NadD block: blocks S. aureus nicotinate mononucleotide adenylyltransferase; purified NadD enzyme, colorimetric absorbance read-out; inhibition, % at 20 µM; 360,000 tested, 0.78% active; in the data active = inhibition above about 26%
DAGLB inh: diacylglycerol lipase beta (human) inhibition | inhibition, % at 5.17 µM | AID 504411 | 340,000 tested, 0.059% active | HEK293T DAGLB membrane lysate, EnzChek fluorogenic substrate | Q8NCG7; in the data active = inhibition above about 34%;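 note: 0% = enzyme with vehicle and 100% = wells lacking enzyme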
Target sequence (Q8NCG7 whole entry, looked up): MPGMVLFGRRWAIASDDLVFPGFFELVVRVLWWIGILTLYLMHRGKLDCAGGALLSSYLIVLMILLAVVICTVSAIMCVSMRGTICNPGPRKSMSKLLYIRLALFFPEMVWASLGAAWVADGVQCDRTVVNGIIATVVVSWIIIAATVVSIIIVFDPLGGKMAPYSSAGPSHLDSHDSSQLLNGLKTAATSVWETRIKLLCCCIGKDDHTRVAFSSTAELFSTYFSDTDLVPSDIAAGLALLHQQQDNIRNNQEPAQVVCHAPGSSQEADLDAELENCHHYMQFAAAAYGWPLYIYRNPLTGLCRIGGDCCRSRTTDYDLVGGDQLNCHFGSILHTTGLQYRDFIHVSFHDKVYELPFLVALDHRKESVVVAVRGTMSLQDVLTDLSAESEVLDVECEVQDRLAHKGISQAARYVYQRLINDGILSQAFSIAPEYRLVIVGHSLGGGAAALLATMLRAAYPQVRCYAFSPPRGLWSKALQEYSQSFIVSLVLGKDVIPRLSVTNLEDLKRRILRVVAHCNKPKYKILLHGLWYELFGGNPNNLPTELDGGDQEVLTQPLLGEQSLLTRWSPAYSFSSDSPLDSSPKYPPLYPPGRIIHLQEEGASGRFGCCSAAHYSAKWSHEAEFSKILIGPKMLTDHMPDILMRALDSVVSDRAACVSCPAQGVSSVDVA
HGIII-sPLA2 inh: Blocks human group III sPLA2 activity | Q9NZ20 | QFRET BODIPY PC-A2 liposome hydrolysis, fluorescence | inhibition, % at 12.2 µM | 370,000 tested, 0.56% active;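 active = inhibition above mean plus 3 SD of compounds lying within the high and low control bounds, cut at about 19% in these data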;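 note: 0% = median of test compound wells and 100% = no enzyme DMSO wells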
ARNT TACC3 PPI: disruptors of human ARNT/TACC3 interaction; Q9Y6A5; AlphaScreen His-ARNT PAS-B/GST-TACC3 binding, luminescence; TACC3 fragment carries E629A point mutation; inhibition, % at 9.99 µM; 390,000 tested, 0.66% active;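 active = mean inhibition of replicates at least 50% and at least half of replicates each reaching 50%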;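 note: 0% = complete ARNT plus TACC3 wells and 100% = ARNT alone without TACC3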
Neddyl block: inhibitors of human cullin neddylation; P61081+Q13564; 360,000 tested, 0.58% active; AID 651699; TR-FRET cullin neddylation, biochemical; inhibition, % at 25 µM; in the data active = inhibition above about 36%
Neddyl inh conf: cullin neddylation inhibition, confirmation. shares compounds with Neddyl block. TR-FRET cullin neddylation biochemical assay. calls only at 25 µM. 1,800 tested, 13% active; in the data active = inhibition above about 40%;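 note: neddylation substrate is the cullin 1 ring ligase complex with SKP2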
* hit, by the source's call; i = inactive; . = not tested or not shown; + = active, no number.

SMILES	NadD block	DAGLB inh	HGIII-sPLA2 inh	ARNT TACC3 PPI	Neddyl block	Neddyl inh conf
Cc1cccc2c(=O)c(C(=O)NCCc3ccccc3)c[nH]c12	-5	-1	-14	7	-68	.
S=c1[nH]c2nc(Cl)c(Cl)nc2[nH]1	-5	0	6	.	41*	+
Cc1ccc(-n2cccc2/C=C2\C(=N)N3N=C(c4ccco4)SC3=NC2=O)cc1	47*	8	-4	0	-6	.
O=C(C1CC1)N1[C@H](CO)[C@@H]2c3ccccc3N(S(=O)(=O)c3ccc(F)cc3)C[C@@H]21	.	.	.	4	.	.
CC(=NNC(=S)N1CCCCC1)c1ccccn1	-1	4	2	.	13	.
Cc1cc2c(c(N)n1)c(=O)oc1ccccc12	-15	4	5	0	40*	i
CC(C)[C@H](NC(=O)c1ccccc1)C(=O)OCC(=O)/C=C1/N(C)c2ccccc2C1(C)C	-1	-1	0	5	35	.
CCOc1ccc2oc(C(=O)NNC(=O)c3csc(N4CCOCC4)n3)c(C)c2c1	9	0	1	-8	41*	i
COc1ccc(/C=N\NC(=O)c2cc3c(ccc4ccccc43)o2)cc1O	-3	-1	-25	-6	45*	i
C[C@@H]1CN([C@H](C)CO)C(=O)c2cc(NC(=O)Nc3ccc(C(F)(F)F)cc3)ccc2O[C@@H](C)CCCCO[C@H]1CN(C)S(=O)(=O)c1cn(C)cn1	.	.	.	-7	.	.
O=C(Nc1ccc(F)cc1)N[C@@H]1C=C[C@H](CC(=O)N2CCOCC2)O[C@H]1CO	.	.	.	14	.	.
COC(=O)CCCCCCC(=O)Nc1ccc(C2OC(CSc3nc4ccccc4s3)CC(c3ccccc3)O2)cc1 (configuration not stated)	.	.	.	9	.	.
O=C(N/N=C\c1ccc(CNS(=O)(=O)c2ccccc2)o1)C(=O)Nc1ccc(F)cc1	1	0	-5	-1	-5	.
Cn1c(=O)c2c(nc(N/N=C/c3ccc(OC(=O)c4ccco4)cc3)n2Cc2ccccc2Cl)n(C)c1=O	13	1	.	0	44*	i
O=C(Nc1ccccc1)N1N=C(c2cccs2)CC1c1cccs1 (configuration not stated)	0	-4	2	3	40*	i
Cn1c(=O)c2c(nc(N/N=C/c3ccc(OC(=O)c4ccco4)cc3)n2Cc2ccc(F)cc2)n(C)c1=O	15	0	-3	25	.	.
COc1ccc(-c2cc(C(=O)NCC(c3ccco3)N(C)C)c3ccccc3n2)cc1OC (configuration not stated)	-1	-1	2	0	41*	i
CCOc1ccc2[nH]c3ncccc3c(=O)c2c1	0	0	-6	-1	47*	+
CC(=O)Nc1ccc(NC(=O)c2cc(-c3ccc(C)cc3O)n[nH]2)cc1	-1	2	-16	-3	78*	+
S=c1[nH]nc(-c2ccccn2)n1/N=C/c1ccccc1	-3	-1	18	57*	-1	.
COc1ccc(-c2cc(C(F)(F)F)nc(SCC(=O)N3CCOCC3)n2)cc1OC	-2	-3	1	-4	43*	i
Cc1noc(C)c1S(=O)(=O)N(C)C[C@@H]1OCCCC[C@@H](C)Oc2ccc(NC(=O)NC3CCCCC3)cc2C(=O)N([C@H](C)CO)C[C@@H]1C	.	.	.	-3	.	.
COc1ccc(S(=O)(=O)N(C)C[C@@H]2Oc3ccc(NC(=O)C4CCCCC4)cc3C(=O)N([C@@H](C)CO)C[C@@H]2C)cc1	.	.	.	-6	.	.
c1ccc(-c2oc3ncnc(NCCCN4CCOCC4)c3c2-c2ccccc2)cc1	-7	3	-13	10	52*	+
O=C(N/N=C/c1cc(Br)cc(Br)c1O)c1cccc(S(=O)(=O)N2CCOCC2)c1	35*	4	13	44	-1	.
SMILES	NadD block	DAGLB inh	HGIII-sPLA2 inh	ARNT TACC3 PPI	Neddyl block	Neddyl inh conf
C[C@@H]1CN([C@H](C)CO)C(=O)c2cc(C#CCN(C)C)cnc2O[C@H]1CN(C)C(=O)c1cccc(F)c1	.	.	.	-3	.	.
CC(=O)N1CC[C@@H]2[C@@H](CO)N(C)c3ccc(-c4ccccc4)cc3[C@@H]21	.	.	.	8	.	.
CCc1nc(Nc2ccncc2)c2oc3ccccc3c2n1	-6	-1	4	11	42*	.
COCC1CCN(C(=O)c2cc(COc3ccc(F)cc3Cl)on2)C1 (configuration not stated)	-4	-3	-6	.	3	.
COCC#Cc1ccc2c(c1)O[C@@H](CN(C)C(=O)CC1CC1)[C@@H](C)CN([C@@H](C)CO)S2(=O)=O	.	.	.	-2	.	.
Oc1c(C=C2N=c3ccccc3=N2)sc(=S)n1-c1ccccc1	3	0	4	3	-3	.
Cc1cccc(CNc2ncnc3ccc(-c4ccc5c(c4)OCCO5)cc23)c1	10	-5	-12	9	38*	i
